High-throughput results: PubChem, National Center for Advancing Translational Sciences (NCATS)
Only a selection was taken, and hits are over-represented in it overall.
Shiga inhibitor – inhibitors of Shiga toxin in Vero cells; Vero cells, Shiga toxin protein synthesis inhibition reporter; inhibition, % at 38.7 µM; actives 9.2% (n = 290,000); AID 2315; in the data active means inhibition mostly above about 28%, no sharp cut-off; inactive means mostly below about 43%; further: 0% is about no effect
TbPYK inhibitor – blocks Trypanosoma brucei pyruvate kinase; Potency, µM (titrated, usually from 76.8 µM), without a hit: at the top dose activity, negative = inhibition, usual class: inhibitors; actives 0.12% (n = 410,000); AID 624173; Q57TT1; TbPYK enzyme, Kinase-Glo Plus ATP luminescence, 45 min; further: potency means the concentration at half of the fitted maximal effect; on the % scale 0 is the no-effect control and ±100 the full control effect; nearly all actives have a fitted effect of over 50% in size
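Luminescent Kinase-Glo Plus end-point after 45 min room-temperature reaction of T. brucei pyruvate kinase started with 130 uM ADP (final). Buffer TEA 50 mM pH 7.2 with KCl, MgCl2, BSA, Tween-20; titration-based qHTS with fitted concentration-effect curves.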
LmPK inhibitor – inhibitors of Leishmania mexicana pyruvate kinase | purified LmPK, Kinase-Glo ATP luminescence, 1 h | Potency, µM (top dose mostly 57.5 µM), inactives show at the highest dose activity change, negative = inhibition, hits mostly inhibitors | Q27686 | actives 0.37% (n = 290,000); further: potency means the concentration at half of the fitted maximal effect; on the % scale 0 is the no-effect control and ±100 the full control effect
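Pyruvate kinase activity monitored as ATP production (luciferase luminescence). Conditions: 0.1 nM enzyme, 0.5 mM PEP, 0.1 mM ADP, 1 h, RT; normalized against uninhibited and no-enzyme wells.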
FBPA Giardia inh – Giardia lamblia aldolase inhibition; A8B2U2; purified Giardia FBPA; Potency, µM (doses to about 59.6 µM), for the others: at the top dose activity, negative = inhibition, hits mostly inhibitors; actives 0.71% (n = 290,000); further: potency means the concentration at half of the fitted maximal effect; on the % scale 0 is the no-effect control and ±100 the full control effect; nearly all actives have a fitted effect of over 55% in size
Target sequence (A8B2U2 whole entry, looked up): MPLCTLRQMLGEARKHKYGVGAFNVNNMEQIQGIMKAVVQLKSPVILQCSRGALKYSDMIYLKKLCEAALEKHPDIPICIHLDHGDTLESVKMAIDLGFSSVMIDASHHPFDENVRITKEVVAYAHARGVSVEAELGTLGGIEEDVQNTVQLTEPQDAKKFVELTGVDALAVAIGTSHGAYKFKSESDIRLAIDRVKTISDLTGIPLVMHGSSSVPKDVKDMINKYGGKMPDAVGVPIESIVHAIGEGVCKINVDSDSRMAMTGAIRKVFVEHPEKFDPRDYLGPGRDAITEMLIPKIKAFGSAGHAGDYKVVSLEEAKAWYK
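40 nM FBPA preincubated 10 min at RT with compound (up to 57.5 uM final), then substrate plus GAPDH/TPI/NAD/arsenate coupling and diaphorase/resazurin added. Fluorescence read after 20 min at RT, 525/598 nm.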
Cycloheximide cs – counter-screen hit for Shiga toxin inhibitors, cycloheximide; max response, %; actives 12% (n = 300,000); cell reporter, cycloheximide protein synthesis inhibition counterscreen; in the data active means max response mostly above about 13%, no sharp cut-off; inactive means mostly below about 14%; further: read at 38.3 µM for the half of the compounds with a filed dose; 0% is about no effect
RE007 growth inh – less growth of the S. pombe RE007 Vpr strain. S. pombe RE007 Vpr strain, BacTiter-Glo ATP luminescence, 24 h. Potency, µM (series often up to 92.2 µM), for the others: at the highest dose activity change, negative = less growth, actives largely listed as inhibitors. actives 0.21% (n = 360,000); active means well fitted falling curve with a large enough effect; inconclusive means small, poorly fitted or top-dose-only effect; inactive means no such curve, though single readings can be large or run the other way; further: potency means the concentration at half of the fitted maximal effect; on the % scale 0 is the no-effect control and ±100 the full control effect; nearly all actives have a fitted effect of over 50% in size
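Fission yeast strain RE007, carrying one chromosomally integrated HIV-1 vpr copy, was seeded at OD 0.01 in PMG+AL medium with 23 nL pinned compound. After 24 h at 30 °C and 99% humidity, viability was read by BacTiter-Glo luminescence.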
Numbers without * were called inactive; ? = inconclusive; · = no result shown; + = active, no number; [ ] = dose if it differs, or a comment. Unless noted, the call rests on the fitted dose curve; in most records, active means well fitted curve in the direction sought with a large enough effect; inconclusive means small, poorly fitted or top-dose-only effect, or another doubt; inactive means no such curve, though single readings can be large; an effect the other way counts as inactive or inconclusive.

SMILES	Shiga inhibitor	TbPYK inhibitor	LmPK inhibitor	FBPA Giardia inh	Cycloheximide cs	RE007 growth inh
Cc1cc2c(s1)c1cnn(Cc3cccc(Cl)c3)c(=O)c1n2C	-5	·	·	·	-1	·
C[C@@H](NCc1cc(Br)cc2[nH]c(=O)c(=O)[nH]c12)P(=O)(O)O	·	·	·	-27%	·	·
O=C(/C=C/c1ccc([N+](=O)[O-])cc1)NCCc1ccccc1	18	-20%	2%	1%	9	-8%
O=S(=O)(NCC1CCCO1)c1ccc(-c2ccc(Cl)cc2)cc1 (centres undefined)	20	-4%	3%	0%	17*	-1%
O=C(/C=C/c1ccc2ccccc2n1)c1cc(Cl)ccc1O	66*	-4%	4%	-13%	39*	16%
CN1c2ccsc2/C(=N/Nc2ccc(F)cc2)CS1(=O)=O	54	-5%	0%	-12%	27*	?
CC(=O)Nc1ccc(SCCN2CCN(C)CCC2=O)cc1	6	·	·	0%	9	·
COc1ccc(C(CNC(=O)c2ccc(-c3ccccc3)cc2)N(C)C)cc1OC (centres undefined)	34	-13%	1%	15%	10*	-7%
CCN1CCN(C(=O)c2c(C)nn(-c3ccc(F)cc3)c2-n2cccc2)CC1	·	1%	·	·	·	·
O=C(CSC1=Nc2ccccc2N=C(c2ccc(F)cc2)C1)Nc1cccc(C(F)(F)F)c1	·	-1%	·	·	·	·
O=C(CSCc1cccc(F)c1)NCc1ccccc1	173*	-12%	2%	6%	48*	7%
Cc1cccc(NC(=O)C2CCN(S(=O)(=O)c3ccc(F)cc3)CC2)c1C	·	-4%	·	·	·	·
O=C(CS(=O)(=O)c1ccccc1)N1CCCCCC1	53*	1%	-7%	-7%	17*	2%
Cc1nc2ccc(NC(=O)NCCO)cc2s1	35	3%	5%	0%	20*	-15%
COc1cc(/C=N/NC(=O)c2nonc2C)ccc1O	63*	-5%	14µM*	1%	29	0%
O=C(NCc1ccc(F)cc1)Nc1ccc(Cl)cc1	59	-1%	0%	-7%	36*	-9%
Cc1ccc(C(=O)n2nc(-c3ccccc3)nc2NCc2ccco2)cc1	21	1%	-2%	4%	19*	4%
O=C(NCc1cccnc1)NC1CCCCC1	3	-2%	-3%	-5%	11	-8%
COc1ccc(N2CCN(C(=O)COC(=O)CNC(=O)c3cccc(OC(F)F)c3)CC2)cc1	·	3%	·	·	·	-9%
CCN(CC)c1ccc(/C=N/NC(=O)c2nnn(-c3nonc3N)c2-c2ccc(C)cc2)cc1	-6	-7%	2%	·	-11	11%
N#Cc1ccc(NC(=O)c2ccc3c(c2)nnn3C2CCCC2)cc1	·	-3%	·	·	·	·
N#Cc1nc(-c2cccs2)oc1NCCc1ccccc1	74*	-2%	10%	-4%	34	-10%
O=C(Nc1ccc2c(c1)CCC2)c1cc(=O)[nH]c2ccccc12	-5	3%	4%	6%	-1	-11%
CC1CCCN(C(=O)c2cccc(S(=O)(=O)N3CCCC3)c2)C1 (centres undefined)	·	1%	·	·	·	-5%
CCN1C(=O)/C(=C\c2ccc([N+](=O)[O-])s2)C(=O)NC1=S	23	·	19%	11µM*	-1	·
SMILES	Shiga inhibitor	TbPYK inhibitor	LmPK inhibitor	FBPA Giardia inh	Cycloheximide cs	RE007 growth inh
CC(/C=N/Nc1nc2ccccc2[nH]1)=C\c1ccccc1	13	-1%	-5%	1%	23*	-9%
Cc1ccc2nc(NC(=O)Cc3cccs3)sc2c1	125*	-9%	1%	0%	50*	15%
CCOc1ccccc1C(=O)N1CCCCC1CCN1CCOCC1 (centres undefined)	·	21%	·	·	·	·
CSc1ccccc1NC(=O)Nc1ccccc1Cl	38	-14%	2%	-6%	24*	-16%
CC(C)Cn1c(/C=C/c2ccccc2)nc2ccccc21	59*	-3%	0%	-12%	39*	?
COc1ccc(CC(=O)N2CCc3ccccc32)cc1	80*	1%	1%	2%	31*	-21%
Cc1ccc(/C(N)=N/OC(=O)CCc2ccccc2)cc1	91*	2%	-1%	2%	33*	-12%
CCc1nc2oc3ccccc3c(=O)c2c(=O)n1-c1ccccc1	65*	4%	-4%	-8%	44*	4%
O=C(Nc1cccc(S(=O)(=O)c2cccc(NC(=O)c3ccco3)c2)c1)c1ccco1	28*	-4%	-6%	-4%	20*	19%
Fc1cccc(Cl)c1Cn1c(-c2cccs2)nc2ccccc21	·	-4%	·	·	·	·
Cc1cc(=O)[nH]c(N/N=C/c2cccs2)n1	-9	4%	-17%	26%	23*	-1%
O=C(NCc1ccccc1)Nc1cccn(Cc2ccccc2)c1=O	-4	-7%	-1%	-7%	13	2%
COc1ccc(C(CNC(=O)c2ccco2)N2CCCC2)cc1 (centres undefined)	·	3%	·	·	·	4%
CCC1CCCCN1C(=O)c1ccc(OC2CCN(C(=O)CCOC)CC2)cc1 (centres undefined)	11	1%	-4%	·	16*	-5%
Cc1nc2ccc(-c3nc4ccc(N)cc4[nH]3)cc2[nH]1	-6	-7%	-21%	-7%	-1	-13%
O=C(Nc1ccc(N2CCOCC2)cc1)C1CCCCC1	85*	-2%	-10%	5%	22	4%
COC(=O)[C@@]1(Cc2ccc(OC)cc2)[C@H]2c3cc(C(=O)N4CCCC4)n(Cc4ccc(O)c(OC)c4)c3C[C@H]2CN1C(=O)c1ccccc1	·	·	·	-5%	·	·
Cc1cc(=O)[nH]c(SCc2csc(-c3ccccc3)n2)n1	24	2%	1%	3%	20*	1%
O=C(COc1ccccc1)Nc1ccncc1	24	5%	-4%	5%	-2	-8%
COc1ccc(/C=N/N=C2/NC(=O)C(CC(=O)O)S2)cc1OCc1ccc(Cl)cc1 (centres undefined)	-12	?	?	2%	0	34%
CCS(=O)(=O)n1nc(-c2ccc(Cl)cc2)nc1SCc1ccccc1	60*	-21%	0%	-10%	19*	?
CCCn1c(/C=N/Nc2nc3ccccc3[nH]2)nc2ccccc21	46*	-16%	1%	21%	49*	4%
CCCn1c(SCC(=O)Nc2nnc(CC)s2)nnc1-c1ccncc1	-10	7%	-4%	-2%	-1	14%
Cc1nn(C)c(-c2n[nH]c(=S)n2-c2ccccc2)c1Cl	+	?	-15%	-29%	10	16%
